In PubChem BioAssay (NCI):
About 83,000 compounds went through this panel and 20% of them were active in at least one assay; those are over-represented in the sample as a whole.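 For each line, cells grew in 96-well plates with the test compound present at a single concentration for 48 hours.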 A number with no mark means an inactive call. The source made the active and inactive calls. Rule for the calls: active = growth percent below 10; inactive = the rest.

What was measured:
Experiment in all cases: NCI-60 one-dose screen, 48 h (100 = growth as untreated, 0 = no growth, -100 = all killed)
Conditions in all cases: 10 µM unless noted
BT-549 breast = tested on: BT-549 breast
MDA-MB-435 melanoma = tested on: MDA-MB-435 melanoma
SW-620 colon = tested on: SW-620 colon
MCF7 breast = tested on: MCF7 breast
HCT-116 colon = tested on: HCT-116 colon
HCC-2998 colon = tested on: HCC-2998 colon
KM12 colon = tested on: KM12 colon

| Compound | growth (BT-549 breast) | growth (MDA-MB-435 melanoma) | growth (SW-620 colon) | growth (MCF7 breast) | growth (HCT-116 colon) | growth (HCC-2998 colon) | growth (KM12 colon) |
| --- | --- | --- | --- | --- | --- | --- | --- |
| Cc1ccc(S(=O)(=O)N/N=C2\CC3CCC2C3)cc1 (stereo unspecified) | 107% | 103% | 106% | 97% | 103% | 120% | 105% |
| CCc1ccc(C(=Nc2ccc(N(C)C(=O)CN3CCN(C)CC3)cc2)c2c(O)[nH]c3ccc(C(=O)OC)cc23)cc1 | -87.9% (active) | -20.5% (active) | -67.3% (active) | -68.4% (active) | -67.9% (active) | -92% (active) | -60.8% (active) |
| CC1(C)Oc2cc3oc(=O)ccc3cc2C[C@@H]1OCCOS(=O)(=O)c1ccc(C#N)cc1 | 90.3% | 94.9% | 89.3% | 82.3% | 110% | 103% | 103% |
| COc1cc2cn3c4ccc(O)cc4[nH]c(=O)c3c2cc1OC |  | 9.28% (active) | 16.8% | -77.9% (active) | -100% (active) | 13.1% | -2.22% (active) |
| O=C1C(=O)c2ccccc2C(O)=C1CCCc1ccc(Oc2ccccc2)cc1 | 60.9% | 45.4% | 39.9% | 83.3% | 22.1% | 103% | 67.3% |
| C#CCCCCCCC[C@@H]1OC(=O)[C@H]([C@@H](C)CC)NC(=O)[C@@H]([C@@H](C)CC)NC(=O)CC(=O)[C@@H]1C | 104% | 107% | 101% | 99% | 94.8% | 109% | 105% |
| COC(=O)c1ccc2[nH]c(O)c(C(=Nc3ccc(N(C)C(=O)CN4CCN(C)CC4)cc3)c3ccc(N)cc3)c2c1 | 81.5% | 90.6% | 70.3% | 40.7% | 41.4% | 108% | 18.4% |
| O=C(Nc1cccc(Cn2c(=O)[nH]c3ccc(Oc4ncccn4)cc3c2=O)c1)c1cccc(F)c1 | 71.4% | 51% | 95.3% | 57.9% | 70.8% | 92.5% | 66.6% |
| COC(=O)/C=C/c1cc(O)c2oc(-c3ccc(O)c(O)c3)c(C(=O)OC)c2c1 | 46.6% | -37.1% (active) | 14.8% | 9.36% (active) | 24.5% | 47.2% | 13.8% |
| Cc1ccc(C(=O)Nc2ccc(CN3CCN(C)CC3)c(C(F)(F)F)c2)cc1C#Cc1cnc(N)c2ccc(F)cc12 | -95.9% (active) | -93.2% (active) | -83.6% (active) | -79.7% (active) |  | -78.5% (active) | -76.9% (active) |
| C/C=C(/C)C(=O)OC1C=C(CO)C(=O)C(OC(=O)C2(C)OC2C)C1C(C)C (stereo unspecified) | -7.25% (active) | -31.8% (active) | -26.8% (active) | 8.26% (active) |  | -87.6% (active) | -56.3% (active) |
| C=C1CCC2C3(C)COC(c4ccccc4)OC3CCC2(C)C1C/C=C1/C(=O)OCC1O (stereo unspecified) | 56.5% | 72.8% |  |  | 38.6% | 94.1% |  |
| Cc1ncc(C(=O)Nc2ccc(CN3CCN(C)CC3)c(C(F)(F)F)c2)cc1C#Cc1c(N)ncc2ccc(F)cc12 | 23.6% | -66.5% (active) | -72.1% (active) | -72.6% (active) | -72% (active) | 39.1% | -80.7% (active) |
| COC(=O)c1ccc(C(=Nc2ccc(N(C)C(=O)CN3CCN(C)CC3)cc2)c2c(O)[nH]c3ccc(C(=O)OC)cc23)cc1 | 45.8% | 43.6% | 18.9% | 23.5% | 10.9% | 54.5% | 15.3% |
| Nc1nc2cc(O)ccc2n2cc3c(F)cccc3c12 |  | -8.3% (active) | 17.5% | -7.71% (active) | 15.1% | 58.5% | 35.3% |
| Cc1ccc(C(=O)Nc2ccc(CN3CCN(C)CC3)c(C(F)(F)F)c2)cc1C#Cc1cncc2ncccc12 | -82.3% (active) | -93.3% (active) | -66.6% (active) | -65.4% (active) | -84.7% (active) | 34.8% | -81.6% (active) |
| Cc1cc2cn3c4ccc(O)cc4nc(N)c3c2cc1C |  | -31.2% (active) | 11% | -46.8% (active) | -100% (active) |  | 6.3% (active) |
| COc1cc(-c2c3c(cn2CCN2CCCCC2)-c2oncc2CC3)cc(OC)c1OC | 105% | 101% | 95.2% | 91% |  | 106% | 107% |
| COc1ccc2cnc(N)c(C#Cc3cc(C(=O)Nc4ccc(CN5CCN(C)CC5)c(C(F)(F)F)c4)cnc3C)c2c1 | 54.7% | 26.2% | 13.8% | 39% | 20.5% | 86.1% | 11% |
| CCOC(=O)c1c2c(cn1Cc1ccccc1)-c1oncc1CC2 | 94.5% | 111% | 103% | 98.8% |  | 111% | 104% |
| CC(=O)OC1/C=C\CC/C=C\C1 (stereo unspecified) | 110% | 103% | 101% | 106% | 107% | 129% | 103% |
| O=C(Nc1cccc2[nH]c(C(F)(F)F)nc12)c1ccc(F)cc1 | 87.5% | 87.2% | 91.5% | 83.8% | 84.4% | 115% | 73.1% |
| O=C(NCCNCCO)c1cc([N+](=O)[O-])cc([N+](=O)[O-])c1O | 121% | 104% | 103% | 102% |  | 101% | 108% |
| C/C(=N\Nc1cccc(Cl)n1)c1ccccn1 | 22.9% | 31.3% | 32.5% | 10.1% | 10% | 32.6% | 25.8% |
